Measurements as given in PubChem BioAssay (NCI).
“And” between values parts separate entries of the source, which are not always exact repeats. Identical values can stand only once. This is part of a sample that, as a whole, favours compounds with a hit. Of some 79,000 tested, about 15% had one in any assay. Unmarked numbers belong to inactive results. The source made the active and inactive calls. No stated cut-off is given here; in the data, active means growth inhibition above about 70%; inactive means the rest.

Test: NCI Yeast Anticancer Drug Screen. Data for the rad50 strain (AID 155);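 further: 0% = growth of vehicle-only cultures of the same strain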
Conditions: S. cerevisiae rad50 strain growth inhibition; at 50.0 µM; stronger effect = higher value
How it was run: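 DNA repair mutant yeast, compound exposure, growth read-out; inhibition is taken relative to vehicle.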

SMILES	growth inhibition
COc1cc(C(c2cc3c(cc2O)OCO3)N2CCN(C(c3cc(OC)c(OC)c(OC)c3)c3cc4c(cc3O)OCO4)CC2)cc(OC)c1OC (stereo not given)	23.6%
Cc1cc(N)c(C)c2c1[nH]c1ccc(Br)cc12	54.1%
COc1ccc(C2c3cc4c(cc3OC(O)(CO)C2C(=O)O)OCO4)cc1 (stereo not given) (tested in a mixture with another compound)	53.5%
CC(=O)OC1COC(SC(=N)N)C(OC(C)=O)C1OC(C)=O (stereo not given)	41.4% and 24.4% and 20%
CCCCCC(/C=N/Nc1nc(C)cc(=O)[nH]1)=C\c1ccccc1	31.3%
NCC(=O)NC(CO)C(=O)O (stereo not given)	-8.05% and -12.9% and -12.8%
O=C1/C(=C/c2ccc([N+](=O)[O-])cc2)CNC/C1=C\c1ccc([N+](=O)[O-])cc1	77% (active)
CC(c1ccc2cccc(F)c2c1)c1ccccc1C(=O)O (stereo not given)	99% (active)
OC(c1ccccc1)C(O)c1ccccc1 (stereo not given)	5.85% and 22.8% and 24.1%
CN(NC(=O)CC(=O)NN(C)C(=S)c1ccccc1)C(=S)c1ccccc1	68.5%
O=c1nc(N2CCCC2)nc(N2CCCC2)s1	-11.4%
CC(=O)SC1C(=O)N(C)C(SC(C)=O)C(=O)N1C (stereo not given)	95.8% (active)
CCN(CC)CC(O)c1ccnc2c(O)cccc12 (stereo not given)	80.2% (active)
Nc1ccc(S(=O)(=O)O)c2ccccc12	-17.7% and -12.8% and 15.7%
CC1=NN(c2ccccc2)C(=O)C1N=Nc1cc(Cl)cc(S(=O)(=O)O)c1O (stereo not given)	66.3%
O=C(O)CC(NC(=O)CP(=O)(O)O)C(=O)O.[NH-]C1CCCCC1[NH-].[Pt+2] (stereo not given)	-2.95%
COc1ccc(-c2nc3c(C(=O)NCCN(C)C)cccc3c3ccccc23)cc1	70.5% (active)
C[C@]12CCC(=O)C=C1CC[C@@H]1[C@@H]2[C@@H](O)C[C@@]2(C)[C@H]1CC[C@]2(O)C(=O)COC(=O)CCC1CCCC1	83.9% (active)
O=C1C=CC(=O)N1c1cccc([N+](=O)[O-])c1	99.6% (active)
CC(=O)O/C=C1\c2ccccc2CCC1c1ccc2ccccc2c1 (stereo not given)	-4.45%

SMILES	growth inhibition
COC1OC2COC(c3ccccc3)OC2C(O)C1O (stereo not given)	-23.9% and 17.1% and 20.4%
CCOc1ccccc1NC1=C(Cl)C(=O)c2ccccc2C1=O	23.9%
CCc1cccc(C)c1N1C(=O)C(=O)C(c2nc3ccccc3o2)/C(=N\NS(=O)(=O)c2ccc(C)cc2)C1=O (stereo not given)	-6.6%
O=C(CC(=O)c1ccccc1)CC(=O)c1cccc(Cl)c1	81.1% (active)
CC(O)c1c2ccccc2cc2ccccc12 (stereo not given)	84.4% (active)
CCCCCCCCCCCCCCCCC#N	50.4%
CSc1ccccc1C(=O)O	-0.25% and -1.5% and -11%
O=C1/C(=C/c2cccc(Br)c2)CCc2ccccc21	66.3%
CC1(C)c2ccccc2Cc2cc3ccccc3nc21	97.8% (active)
Cc1ccc(S(=O)(=O)OCC(O)C(O)COS(=O)(=O)c2ccc(C)cc2)cc1 (stereo not given)	35.8% and -13.8% and 12.6%
CN(C)Cc1ccc2[nH]c3c(c2c1)CCCC3	66.8%
C=C1C(=O)O[C@@H]2C[C@@]3(C)CCC[C@H](C)C3=C[C@H]12	50.5%
O=C1C=CC(=O)c2c1cc1ccccc1c2O	4.45%
Cc1c(CNc2ccc(Cl)c(Cl)c2Cl)cnc2nc(N)nc(N)c12	78.5% (active)
O=C(O)C1(Cc2ccc3c(c2)CCC3)Cc2cc3c(cc2C1)CCC3	82.8% (active)
O=C(c1ccc(O)c(Br)c1)c1cc(Br)ccc1O	95.7% (active)
Oc1cc(F)cc2cccnc12	92.3% (active)
OCC(O)C(O)C(O)C(O)CNCC(O)C(O)C(O)C(O)CO (stereo not given)	5.3% and 10.1% and 19.6%
C/C(=N\OC(=O)c1ccccc1)[N+](=O)[O-]	88.1% (active)
O=C(c1ccccc1)C(Br)CCCC(Br)C(=O)c1ccccc1 (stereo not given)	97% (active)
